The list is not random: actives were taken first. Their share in the collection is about 13%.
JMJD2E inh: qHTS Assay for Inhibitors of Human Jumonji Domain Containing 2E (JMJD2E). Lysine-specific demethylase 4E (Homo sapiens), B2RXH2. JMJD2E catalytic domain, FDH-coupled NADH fluorescence (FDH is formaldehyde dehydrogenase). Potency, µM (titrated, usually from 57.1 µM), without a hit: at the top dose activity change, negative = inhibition, actives largely listed as inhibitors. 230,000 tested, 1.6% active; active means well fitted inhibition curve with a large enough effect, not every such curve was filed as active; inconclusive means small, poorly fitted or top-dose-only effect, or another doubt; inactive means no such curve, though single readings can be large or run the other way;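 further: potency means the concentration at half of the fitted maximal effect; 0% = wells with enzyme and -100% = buffer wells without enzyme; nearly all actives have a fitted effect of over 50% in size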
Target sequence (B2RXH2 1-337 limits assumed): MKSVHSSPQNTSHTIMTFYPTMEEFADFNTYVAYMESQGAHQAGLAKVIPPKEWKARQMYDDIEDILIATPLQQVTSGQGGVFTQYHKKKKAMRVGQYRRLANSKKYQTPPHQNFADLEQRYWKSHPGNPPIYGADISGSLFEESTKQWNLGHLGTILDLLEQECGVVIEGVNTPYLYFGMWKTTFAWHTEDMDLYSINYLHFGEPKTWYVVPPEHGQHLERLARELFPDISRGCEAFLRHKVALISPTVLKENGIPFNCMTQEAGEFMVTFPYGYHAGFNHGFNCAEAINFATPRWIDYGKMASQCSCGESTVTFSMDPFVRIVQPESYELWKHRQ
miR-21 reporter: qHTS Assay for Modulators of miRNAs and/orActivators of miR-21. AID 2288, 2010. HeLa miR-21 FLuc reporter, luciferase, 48 h. 340,000 tested, under 10 active. Potency, µM (top dose mostly 38.3 µM), inactives show at the top dose activity change, positive = activation, hits mostly activators;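 further: % of control where 0% means no effect; miR-21 action dims this reporter so a rising signal means less miR-21 action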
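HeLa cells endogenously expressing miR-21, stably carrying CMV-driven firefly luciferase with a downstream miR-21 binding site, 2000 cells/well. Titrations up to approximately 40 uM, 48 hours; luciferase luminescence read.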
ALDH1A1 block: qHTS Assay for Inhibitors of Aldehyde Dehydrogenase 1 (ALDH1A1) | Aldehyde dehydrogenase 1A1 (Homo sapiens), P00352 | 220,000 tested, 7.3% active | Purified ALDH1A1, NADH fluorescence, propionaldehyde substrate | Potency, µM (doses to about 75.3 µM), inactives show top-dose activity, negative = inhibition, most hits filed as inhibitors; active means well fitted inhibition curve with a large enough effect, not every such curve was filed as active; inconclusive means small, poorly fitted or top-dose-only effect, or another doubt; inactive means no such curve, though single readings can be large or run the other way;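 further: potency means the concentration at half of the fitted maximal effect; plate controls were no enzyme wells and a reference inhibitor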
LMNA splice mod: qHTS Assay for Modulators of Lamin A Splicing; 200,000 tested, 0.01% active; Potency, µM (series often up to 46.1 µM), without a hit: top-dose ratio change, negative = inhibition, usual class: inhibitors; HeLa LMNA splicing GFP/RFP minigene ratio, 48 h; AID 1487, 2009; active means well fitted inhibition curve with a large enough effect in the signal ratio, with a control signal flat, not every such curve was filed as active; inconclusive means small, poorly fitted or top-dose-only effect, or effect the other way, or a change in a side signal; the % refers to the signal ratio; further: potency means the concentration at half of the fitted maximal effect; on the % scale 0 is the no-effect control and ±100 the full control effect
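S3 HeLa cells stably expressing lamin A-EGFP splicing minigene plus DsRed2, 600 cells/well, 48 h compound exposure at 37C. Laser-scanning cytometry; analysed as GFP (500-530 nm)/RFP (575-640 nm) total intensity ratio; 0.5% DMSO vehicle.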
Sfp PPTase inh: qHTS Assay for Inhibitors of Bacillus subtilis Sfp phosphopantetheinyl transferase (PPTase); 4'-phosphopantetheinyl transferase ffp (Bacillus subtilis), Q9F4F7; 310,000 tested, 3.5% active; Biochemical Sfp PPTase activity, qHTS; Potency, µM, for inactives: largest response in the series, negative = inhibition, most hits filed as inhibitors;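 further: the enzyme is Sfp with the accession as filed and its product quenches rhodamine fluorescence; potency means the concentration at half of the fitted maximal effect; 0% = enzyme reaction without inhibitor and -100% = no enzyme wells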
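Buffer: 50 mM Hepes-Na pH 7.6, 10 mM MgCl2, 0.01% Nonidet P-40, 0.01% BSA. Enzyme 15 nM, pre-exposed to compound 15 min; substrates then added and fluorescence change tracked over 30 min.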
G9a block: qHTS Assay for Inhibitors of Histone Lysine Methyltransferase G9a. 350,000 tested, 8.8% active. G9a H3K9 monomethylation, AlphaScreen, 2 h. Potency, µM (highest dose often 102 µM), for inactives: top-dose activity, negative = inhibition, usual class: inhibitors; further: potency means the concentration at half of the fitted maximal effect; on the % scale 0 is the no-effect control and ±100 the full control effect; nearly all actives have a fitted effect of over 75% in size
Target sequence (Q96KQ7 913-1193 limits assumed): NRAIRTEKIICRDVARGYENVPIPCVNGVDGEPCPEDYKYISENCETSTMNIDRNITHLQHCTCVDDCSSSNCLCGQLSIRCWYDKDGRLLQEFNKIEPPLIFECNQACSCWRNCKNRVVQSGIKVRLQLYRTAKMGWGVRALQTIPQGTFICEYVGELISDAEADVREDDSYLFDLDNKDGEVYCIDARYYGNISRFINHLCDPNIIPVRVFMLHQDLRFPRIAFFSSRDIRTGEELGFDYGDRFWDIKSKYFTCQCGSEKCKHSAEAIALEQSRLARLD
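Methyltransferase reactions run at room temperature for 2 h (20 nM enzyme, 500 nM biotin-H3K9 peptide, 20 uM SAM) after a 15 min compound preincubation; product detected by AlphaScreen beads and anti-H3K9me1 antibody.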
* marks the source's active call; other numbers are inactive results; u = inconclusive; x = no result shown; ! = not confirmed by another sample; [ ] = remark or other dose. Unless noted, the call rests on the fitted dose curve; in most records, active means well fitted curve in the direction sought with a large enough effect; inconclusive means small, poorly fitted or top-dose-only effect, or another doubt; inactive means no such curve, though single readings can be large; an effect the other way counts as inactive or inconclusive.

SMILES	JMJD2E inh	miR-21 reporter	ALDH1A1 block	LMNA splice mod	Sfp PPTase inh	G9a block
COC(=O)c1c(C)sc(-c2c(-c3ccc(OC)c(F)c3)[nH]c3c2c(=O)n(C)c(=O)n3C)c1O	x	1.5%	x	7.9%[46 µM]	x	2.9%[59 µM]
O=[N+]([O-])c1cccc(/C=N/n2c(C3CCCCC3)n[nH]c2=S)c1	u	-13.4%	-10.2%	-2.4%	0.7%	1.58µM*
NCCn1oc(=O)[nH]c1=O	x	x	4.8%	x	27.3%	39.0%[59 µM]
COc1ccc(CCC(=O)Nc2cc(S(=O)(=O)N3CCCCC3)ccc2N(C)C)cc1	x	x	x	x	x	-4.0%[2.33 µM]
CCCSCCCNC(=O)c1ccc(NC(=O)C2=CSCCO2)cc1	x	-11.1%	x	x	17.5%	30.8%
COc1ccc(-n2c(Cc3cccn3C)nnc2SCC(=O)Nc2cccc(NC(C)=O)c2)cc1	-6.3%	-2.9%	u	2.4%	-8.5%	25.4%[2.33 µM]
COc1ccc(-c2nc(SCC(=O)Nc3ccc4c(c3)OCCO4)c(-c3ccc(C)cc3)[nH]2)cc1OC	x	18.2%	x	x	x	-11.4%[59 µM]
Cc1cccc(N2C(=O)/C(=C/c3cccnc3)SC2=S)c1	1.5%	-0.8%	x	x	13.8%	15.8µM*
O=C(O)c1cccnc1C(=O)O	2µM*	x	7.6%	-4.4%	89.1µM*!	3.55µM*
CC[n+]1c(/C=C(\C)OC)sc2ccccc21	u	-3.7%	3.0%	x	-11.2%	u
Cc1ccccc1NC(=O)Cn1c(=O)n(CCc2ccccc2)c(=O)c2sc3ccccc3c21	x	1.1%	x	x	x	15.5%[59 µM]
Cc1ccc(F)cc1-c1ccc(C(=O)N=C(N)N)o1	x	x	x	x	-4.3%	x
Cc1noc(/C=C/c2ccco2)c1S(=O)(=O)N1CCC(C(=O)N2CCc3ccccc3C2)CC1	-21.3%	-7.5%	u	u	56.2µM*	u
COc1ccc(C(C#N)=C2C=CC(=NO)C=C2)cc1	-13.1%	u	x	x	25.1µM*	2.24µM*
CCOC(=O)CSc1nnc(NC(=O)c2cccc([N+](=O)[O-])c2C)s1	4.9%	-1.8%	-11.7%	-16.5%	19.9%	25.1µM*
O=C(O)c1ccccc1-c1ccccc1C(=O)NNc1ccccc1	-2.7%	-15.3%	u	-5.0%	6.2%	8.91µM*
COc1ccc(NC(=O)c2cccc(S(=O)(=O)NCc3ccccc3)c2)cc1S(N)(=O)=O	x	x	x	x	x	23.0%[12.7 µM]
O=C(c1cc2c(=O)n3ccccc3nc2s1)N1CCc2ccccc2C1	u	-30.0%	u	x	u	39.8µM*
COc1ncc2nc(CCc3ccccc3)c(=O)n(C)c2n1	x	x	u	x	-12.4%	0.8%[12.7 µM]
COc1ccc(-c2cc(C(=O)Nc3ccc(S(=O)(=O)Nc4ncccn4)cc3)c3ccccc3n2)cc1	u	-39.0%	u	x	19.4%	u
O=C1C2=C(C(=O)c3ccccc31)C1O[C@](CCCCN3C(=O)c4ccccc4C3=O)(Cc3c1ccc1ccccc31)O2	x	-0.4%[7.66 µM]	x	x	0.4%	-28.1%[2.33 µM]
CCCCCCCCOc1c(OC)cc(/C=C/C(=O)N2CCN(c3ccc(C)c(C)c3)CC2)cc1OC	x	x	x	x	-5.1%	x
CCOC(=O)c1cc(S(=O)(=O)Nc2ccccc2)[nH]n1	x	0.8%	x	4.5%[46 µM]	x	10µM*
Cc1ccc(Cn2c(CN(C)Cc3ccccc3)nc3c2c(=O)n(C)c(=O)n3C)cc1	-5.4%	-2.7%	7.08µM*	13.5%	-20.5%	9.5%[2.33 µM]
COc1cccc(N2C(=O)/C(=C\c3cccs3)NC2=S)c1	-6.0%	-40.9%	15.3%	-25.2%[46 µM]	-5.2%	u
SMILES	JMJD2E inh	miR-21 reporter	ALDH1A1 block	LMNA splice mod	Sfp PPTase inh	G9a block
CC1=C(C#N)C(c2ccc(O)cc2)C2=C(CCCC2=O)N1 (stereo not drawn)	u	-0.3%	u	x	12.8%	-2.0%
CCOc1ccc(OCC)c(C2C(C#N)=C(N)N(c3cccnc3)C3=C2C(=O)CC(C)(C)C3)c1 (stereo not drawn)	u	-5.0%	3.55µM*	-4.0%	31.6µM*	50.1µM*
Cc1ccsc1CCN1C(=O)N(c2ccc(F)cc2)C(=O)C1CC(=O)Nc1ccccc1 (stereo not drawn)	x	10.4%	x	x	x	4.3%[59 µM]
COc1cc(/C=C2\SC(=S)N(CCC(=O)Nc3ccccc3)C2=O)cc(OC)c1OC	3.3%	-2.3%	-3.0%	x	u	-24.1%
CCc1ccc2ncc3c(-c4ccc(F)cc4)nn(CC(=O)NC4CCCCC4)c3c2c1	x	-1.5%	x	4.0%[46 µM]	x	17.9%[59 µM]
Cn1c(-c2ccccc2)c(C(=O)CCl)c2ccccc21	-26.2%	u	3.98µM*	x	-28.0%	17.6%
COc1ccc(-c2cn3cccnc3n2)cc1NC(=O)COc1ccccc1	x	-8.8%	x	-17.0%[46 µM]	x	2.7%[59 µM]
O=[N+]([O-])c1cc(/C=N/N2CCN(c3ccccc3)CC2)ccc1Cl	-1.7%	-7.7%	-8.9%	10.7%	-14.7%	-17.9%[59 µM]
C#CCN(C)CC/C=C1\c2ccccc2CSc2ccccc21	-17.9%	16.2%	-3.5%	u	-13.0%	14.1µM*
CC(=O)c1ccc(NC(=O)Nc2sc(NS(=O)(=O)c3ccccc3)nc2C)cc1	-27.8%	-2.9%	u	-7.3%[46 µM]	u	x
Cc1ccc(S(=O)(=O)Oc2cccc(/C=N/n3cnnc3)c2)cc1	-15.2%	-6.5%	0.891µM*	u	-5.8%	11.2%[59 µM]
CC(=O)Nc1ccc(NC(=O)Cn2nc([N+](=O)[O-])c(Br)c2C)cc1	9.3%	-1.5%	3.1%	u	-0.6%	13.6%
CC12CN3CC(C)(CN(C1)C3c1ccc3ccccc3c1O)C2=O (stereo not drawn)	-25.7%	0.1%	-1.5%	3.2%	-12.5%	1.58µM*
